Structures are written as SMILES. The list shows a part of the results. Active and inactive are the calls of the source.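 The calls were made as follows: active = compounds that block the splicing kinase Clk1 enough to give a fitted half-inhibition concentration; inactive = the rest.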

Dual specificity protein kinase CLK1 (Homo sapiens), sequence (P49759 whole entry, looked up, canonical isoform): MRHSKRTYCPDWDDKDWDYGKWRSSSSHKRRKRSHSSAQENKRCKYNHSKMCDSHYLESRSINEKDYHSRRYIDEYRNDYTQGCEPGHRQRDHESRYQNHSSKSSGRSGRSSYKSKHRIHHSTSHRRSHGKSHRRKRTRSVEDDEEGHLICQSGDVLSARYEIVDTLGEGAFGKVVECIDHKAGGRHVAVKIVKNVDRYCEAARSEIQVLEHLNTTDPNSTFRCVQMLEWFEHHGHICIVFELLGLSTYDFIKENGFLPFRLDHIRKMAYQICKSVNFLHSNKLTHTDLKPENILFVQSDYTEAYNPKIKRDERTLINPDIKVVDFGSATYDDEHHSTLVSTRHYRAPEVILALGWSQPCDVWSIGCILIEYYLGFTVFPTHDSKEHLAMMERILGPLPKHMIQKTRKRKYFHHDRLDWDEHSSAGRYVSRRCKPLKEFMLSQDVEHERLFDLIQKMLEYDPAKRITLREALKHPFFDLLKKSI

This test concerns the target Dual specificity protein kinase CLK1 (Homo sapiens) (UniProt P49759). Description: Kinase Inhibition Study on Inhibitors of CDC-like Kinase 1 (Reaction Biology data). To be noted: recombinant Clk1 kinase assay, 10 uM ATP. The text has this: NIH Molecular Libraries Probe Production Centers Network [MLPCN] NIH Chemical Genomics Center [NCGC] MLPCN Grant: 1R03MH084827-01 Assay Submitter (PI): Tom Misteli NCGC Assay Overview: Alternative splicing of pre-mRNAs plays a major role in the regulation of eukaryotic gene expression. Alternative splicing is now thought to be one of the primary reasons for the complexity of higher organisms leading to an average of three protein isoforms per gene. Aberrant splicing can lead to a number of diseases and is known to play a role in rare genetic diseases such as progeria syndrome. Hutchinson-Gilford Progeria Syndrome (HGPS) is a pediatric premature aging disease caused by a spontaneous mutation in the lamin A/C (LMNA) gene due to a single point mutation in the lamin A gene effecting 1 in 4 million people. To identify both specific splicing modulators of the lamin A gene as well as general splicing modulators, a cell-based HTS assay was developed using a minigene reporter system (AIDs, 1459 & 1487). […] This AID summarizes the characterization of lead compounds in Clk1.
All kinase reactions were performed using 10 uM ATP in the assay. 100% activity was taken from kinase reactions with DMSO alone (the vehicle used for compound stock solutions).
Turning to `c1nc(N2CCOCC2)c2cc(-c3ccc4c(c3)OCO4)ccc2n1`, the Potency is 1110 nM (active). For `CN(Cc1cncn1C)c1ncnc2ccc(-c3ccc4c(c3)OCO4)cc12` the value was 2800 nM (active); for `CC(Nc1ncnc2ccc(-c3ccc4c(c3)OCO4)cc12)c1ccco1` (stereo not drawn), 5750 nM (active).

The record behind these values is PubChem BioAssay AID504430 (National Center for Advancing Translational Sciences (NCATS), 2011).
